From PMC8384837, “Expanding the binding specificity for RNA recognition by a PUF domain” come the findings set out here.

Test in all cases: yeast three-hybrid, YBZ-1, SC-Leu-His + 0.5 mM 3-AT, 4 days
Holding throughout (details): tags: N-Gal4 AD-HA kept; label: inside an RPR1-promoter hybrid RNA with tandem MS2 sites; ssRNA

Assay [1] concerns the target PUM1 PUF domain R4-DWL (Homo sapiens, UniProt Q14671 828-1176, N971D;H972W;Q975L). The essentials:
(§1)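 The interaction score is the logarithmic change in variant frequency from input to selection. It uses log2, with a pseudocount of 1 for absent variants, and frequencies came from PCR-amplified, Illumina-sequenced repeat regions. The libraries were Pumilio-1 PUF domains randomized at the three base-contacting residues per repeat, co-expressed with matching RNA elements in strain YBZ-1 (LexA–MS2 coat fusion, HIS3 reporter). Plating lasted four days on SC-Leu (input) or SC-Leu-His + 0.5 mM 3-AT (selection).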

The target in assay [2] is PUM1 PUF domain R3-LWQ (Homo sapiens, UniProt Q14671 828-1176, C935L;R936W). In short, it runs like this:
as §1

For assay [3], the target named is PUM1 PUF domain R3-SSK (Homo sapiens, UniProt Q14671 828-1176, C935S;R936S;Q939K). The essentials: as §1
Assay [4] deals with PUM1 PUF domain R8-TFN (Homo sapiens, UniProt Q14671 828-1176, N1122T;Y1123F;Q1126N). In short, it runs like this:
as §1

Assay [5] deals with PUM1 PUF domain R8-QWG (Homo sapiens, UniProt Q14671 828-1176, N1122Q;Y1123W;Q1126G). In short, it runs like this:
as §1

For assay [6], the target named is PUM1 PUF domain R8-RRG (Homo sapiens, UniProt Q14671 828-1176, N1122R;Y1123R;Q1126G). The essentials:
as §1

Assay [7] addresses PUM1 PUF domain R8-NWK (Homo sapiens, UniProt Q14671 828-1176, Y1123W;Q1126K). In short, it runs like this: as §1
In assay [8] the target is T1, PUM1 PUF domain R6-FWR (Homo sapiens, UniProt Q14671 828-1176, N1043F;Y1044W;Q1047R).
T1 sequence: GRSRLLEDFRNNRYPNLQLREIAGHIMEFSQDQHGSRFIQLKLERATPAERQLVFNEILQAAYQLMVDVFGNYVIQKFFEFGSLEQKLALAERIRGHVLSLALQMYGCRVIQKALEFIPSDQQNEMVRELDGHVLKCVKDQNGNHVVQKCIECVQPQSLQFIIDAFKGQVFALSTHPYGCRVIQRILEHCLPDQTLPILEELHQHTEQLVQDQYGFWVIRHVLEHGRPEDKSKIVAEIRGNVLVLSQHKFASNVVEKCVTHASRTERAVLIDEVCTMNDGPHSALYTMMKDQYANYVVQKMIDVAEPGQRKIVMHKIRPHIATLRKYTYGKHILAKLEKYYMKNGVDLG
In short, it runs like this:
as §1

Assay [9] concerns the target PUM1 PUF domain R7-LFR (Homo sapiens, UniProt Q14671 828-1176, S1079L;N1080F;E1083R). The essentials: as §1
The target of assay [10] is PUM1 PUF domain R7-RPC (Homo sapiens, UniProt Q14671 828-1176, S1079R;N1080P;E1083C). In short, it runs like this: as §1
Assay [11] addresses PUM1 PUF domain R7-RGH (Homo sapiens, UniProt Q14671 828-1176, S1079R;N1080G;E1083H). In short, it runs like this: as §1
Assay [12] concerns the target PUM1 PUF domain R1-RVI (Homo sapiens, UniProt Q14671 828-1176, S863R;R864V;Q867I). The essentials:
as §1

The target of assay [13] is PUM1 PUF domain R2-GWY (Homo sapiens, UniProt Q14671 828-1176, N899G;Y900W;Q903Y). The essentials:
as §1

For assay [14], the target named is PUM1 PUF domain R3-TRL (Homo sapiens, UniProt Q14671 828-1176, C935T;Q939L). The essentials: as §1
The target of assay [15] is PUM1 PUF domain R5-FQR (Homo sapiens, UniProt Q14671 828-1176, C1007F;R1008Q;Q1011R). The essentials: as §1
Assay [16] deals with PUM1 PUF domain R5-QNS (Homo sapiens, UniProt Q14671 828-1176, C1007Q;R1008N;Q1011S). The essentials:
as §1

Assay [17] addresses PUM1 PUF domain R5-KHA (Homo sapiens, UniProt Q14671 828-1176, C1007K;R1008H;Q1011A). The essentials:
as §1

For assay [18], the target named is T2, PUM1 PUF domain R6-NRG (Homo sapiens, UniProt Q14671 828-1176, Y1044R;Q1047G).
T2 sequence: T1 sequence with F216N, W217R, R220G
The essentials:
as §1

Assay [19] has as its target PUM1 PUF domain R4-MLC (Homo sapiens, UniProt Q14671 828-1176, N971M;H972L;Q975C). In short, it runs like this:
as §1

The target of assay [20] is T3, PUM1 PUF domain R6-HYR (Homo sapiens, UniProt Q14671 828-1176, N1043H;Q1047R).
T3 sequence: T1 sequence with F216H, W217Y
In short, it runs like this: as §1

Where a chain is given by its changes, count along the chain named.

On to “GGCUAGAACUAGUGGAUCCCCCGGCGCCCGGCGGCUCGAGCCCGGGUAAGUGUAUAUAGUCUGCAUGCCGCCGGGCGCCAUGCCUGCAGGUCGACUCUAGAAAACAUG”, for which the binding signal in assay [1] was 5.76 log2 enrichment (interaction score).
“GGCUAGAACUAGUGGAUCCCCCGGCGCCCGGCGGCUCGAGCCCGGGUAAGUGUAAGUAGUCUGCAUGCCGCCGGGCGCCAUGCCUGCAGGUCGACUCUAGAAAACAUG”: the binding signal is 5.4 log2 enrichment (interaction score) in assay [2] and 2.38 log2 enrichment (interaction score) in assay [3].
As to “GGCUAGAACUAGUGGAUCCCCCGGCGCCCGGCGGCUCGAGCCCGGGUAAGCGUAAAUAGUCUGCAUGCCGCCGGGCGCCAUGCCUGCAGGUCGACUCUAGAAAACAUG”, the binding signal in assay [4] is 2.95 log2 enrichment (interaction score); in [5], 2.14 log2 enrichment (interaction score); in assay [6] it was 2.76 log2 enrichment (interaction score); in assay [7], 4.45 log2 enrichment (interaction score).
For “GGCUAGAACUAGUGGAUCCCCCGGCGCCCGGCGGCUCGAGCCCGGGUAAGUGAAAAUAGUCUGCAUGCCGCCGGGCGCCAUGCCUGCAGGUCGACUCUAGAAAACAUG”, the binding signal in assay [8] was 4.17 log2 enrichment (interaction score).
Take “GGCUAGAACUAGUGGAUCCCCCGGCGCCCGGCGGCUCGAGCCCGGGUAAGUUUAAAUAGUCUGCAUGCCGCCGGGCGCCAUGCCUGCAGGUCGACUCUAGAAAACAUG”: the binding signal in [9] was 5.84 log2 enrichment (interaction score); in assay [10] it was 3.97 log2 enrichment (interaction score); in assay [11] it was 3.07 log2 enrichment (interaction score).
With “GGCUAGAACUAGUGGAUCCCCCGGCGCCCGGCGGCUCGAGCCCGGGUAAGUGUAAAUCGUCUGCAUGCCGCCGGGCGCCAUGCCUGCAGGUCGACUCUAGAAAACAUG”, the binding signal in assay [12] was 2.84 log2 enrichment (interaction score).
For “GGCUAGAACUAGUGGAUCCCCCGGCGCCCGGCGGCUCGAGCCCGGGUAAGUGUAAAUUGUCUGCAUGCCGCCGGGCGCCAUGCCUGCAGGUCGACUCUAGAAAACAUG”, the binding signal in [12] was 2.56 log2 enrichment (interaction score).
For “GGCUAGAACUAGUGGAUCCCCCGGCGCCCGGCGGCUCGAGCCCGGGUAAGUGUAAAAAGUCUGCAUGCCGCCGGGCGCCAUGCCUGCAGGUCGACUCUAGAAAACAUG”, the binding signal in assay [13] was 3.42 log2 enrichment (interaction score).
“GGCUAGAACUAGUGGAUCCCCCGGCGCCCGGCGGCUCGAGCCCGGGUAAGUGUAAUUAGUCUGCAUGCCGCCGGGCGCCAUGCCUGCAGGUCGACUCUAGAAAACAUG”: the binding signal in assay [2] was 4.13 log2 enrichment (interaction score); in assay [3] it was 2.9 log2 enrichment (interaction score); in assay [14], 0.95 log2 enrichment (interaction score).
On to “GGCUAGAACUAGUGGAUCCCCCGGCGCCCGGCGGCUCGAGCCCGGGUAAGUGUACAUAGUCUGCAUGCCGCCGGGCGCCAUGCCUGCAGGUCGACUCUAGAAAACAUG”, for which the binding signal in assay [1] was 4.62 log2 enrichment (interaction score).
“GGCUAGAACUAGUGGAUCCCCCGGCGCCCGGCGGCUCGAGCCCGGGUAAGUGUUAAUAGUCUGCAUGCCGCCGGGCGCCAUGCCUGCAGGUCGACUCUAGAAAACAUG”: the binding signal in assay [15] is 3.58 log2 enrichment (interaction score); in assay [16] it was 3.13 log2 enrichment (interaction score).
For the sequence “GGCUAGAACUAGUGGAUCCCCCGGCGCCCGGCGGCUCGAGCCCGGGUAAGUGUCAAUAGUCUGCAUGCCGCCGGGCGCCAUGCCUGCAGGUCGACUCUAGAAAACAUG”, the binding signal in [15] was 2.5 log2 enrichment (interaction score); in assay [17] it was 6.11 log2 enrichment (interaction score).
Regarding “GGCUAGAACUAGUGGAUCCCCCGGCGCCCGGCGGCUCGAGCCCGGGUAAGUGUAAAUAGUCUGCAUGCCGCCGGGCGCCAUGCCUGCAGGUCGACUCUAGAAAACAUG”, the binding signal in assay [18] was 3.99 log2 enrichment (interaction score); in assay [1], 6.99 log2 enrichment (interaction score); in assay [13], 1.07 log2 enrichment (interaction score); in assay [19], 2.59 log2 enrichment (interaction score); in [5], 2.95 log2 enrichment (interaction score); in assay [17], 3.94 log2 enrichment (interaction score). The binding signal is 5.76 log2 enrichment (interaction score) in assay [20], 5.25 log2 enrichment (interaction score) in assay [8], 1.3 log2 enrichment (interaction score) in [6] and 2.97 log2 enrichment (interaction score) in [14].
With “GGCUAGAACUAGUGGAUCCCCCGGCGCCCGGCGGCUCGAGCCCGGGUAAGUCUAAAUAGUCUGCAUGCCGCCGGGCGCCAUGCCUGCAGGUCGACUCUAGAAAACAUG”, the binding signal was 4.97 log2 enrichment (interaction score) in assay [9], 0.8 log2 enrichment (interaction score) in assay [10] and 1.99 log2 enrichment (interaction score) in assay [11].
